B1: PhoQ; a variant is named by its letters at X, in order, P23837 (parent)
chain: MKKLLRLFFPLSLRVRFLLATAAVVLVLSLAYGMVALIGYSVSFDKTTFRLLRGESNLFYTLAKWENNKLHVELPENIDKQSPTMTLIYDENGQLLWAQRDVPWLMKMIQPDWLKSNGFHEIEADVNDTSLLLSGDHSIQQQLQEVREDDDDAEMTHSVAVNVYPATSRMPKLTIVVVDTIPVELKSSYMVWSWFIYVLSANLLLVIPLLWVAAWWSLRPIEALAKEVRELEEHNRELLNPATTRELTSLVRNLNRLLKSERERYDKYRTTLTDLTHSLKTPLXXLQXXLRSLRSEKMSVSDAEPVMLEQISRISQQIGYYLHRASMRGGTLLSRELHPVAPLLDNLTSALNKVYQRKGVNISLDISPEISFVGEQNDFVEVMGNVLDNACKYCLEFVEISARQTDEHLYIVVEDDGPGIPLSKREVIFDRGQRVDTLRPGQGVGLAVAREITEQYEGKIVAGESMLGGARMEVIFGRQHSAPKDE

Over roughly 140,000 sequences, “enrichment ratio after two sorts for PhoP signalling” has its median near 0; the highest 2% begin near 11. This excerpt belongs to a sample that is enriched for the highest values.

The experiment covers variants of B1. In words: enrichment ratio after two sorts for PhoP signalling (ratio (wild type AVST 3.29)); higher = more functional. The following applies: with PhoP (E. coli).
As to LCAS, the enrichment ratio is not above 0.25. As to AWQV, the enrichment ratio is not above 0.25. Next, QRPC: not above 0.25. To IARV belongs not above 0.25.

Consider HCSE, for which the enrichment ratio was not above 0.25. To YKNC belongs not above 0.25; to HYGG, not above 0.25; to ESAV, 2.02. Next, LFIM: not above 0.25. Next, WQAC: not above 0.25; MMIC: not above 0.25; TQCE: 87.9. For the variant DWCG, the enrichment ratio is not above 0.25.

In the case of TQCS, the enrichment ratio is 15.1. Next, TQCV: 10.8; TQPI: not above 0.25. Consider TQCA, for which the enrichment ratio came out at 17.6. FQCG: the enrichment ratio turned out to be 1.7.

TQIE: the enrichment ratio is not above 0.25. Next, TQCP: not above 0.25. To TQCG belongs 14.9; to TQNE, not above 0.25; to TQAI, 3.21.

Regarding HAWL, the enrichment ratio is not above 0.25. Next, SAVY: 1.85; QKIT: not above 0.25; GSFP: not above 0.25.

For DITR, the enrichment ratio is not above 0.25.

On to PWHF, for which the enrichment ratio was not above 0.25. To MSDL belongs not above 0.25; to NNLP, not above 0.25. To RETI belongs not above 0.25; to HCYR, not above 0.25; to RHMQ, not above 0.25. Next, WQYV: not above 0.25; RTWF: not above 0.25; TQEL: not above 0.25. On to TQYS, for which the enrichment ratio was found to be 12.5. Next, SQYS: not above 0.25; TQTH: 6.85. Next, TQRL: not above 0.25; TQCI: 16.

On to TQQP, for which the enrichment ratio was not above 0.25. To TQYK belongs not above 0.25; to TQCQ, 27.8. Next, TQCK: 1.24; TQCL: 12.5; FQCQ: not above 0.25. To WRPN belongs not above 0.25. Turning to GCIS, the enrichment ratio stood at 2.07.

For PPWA, the enrichment ratio was not above 0.25. Next, HQSY: not above 0.25; RKAR: not above 0.25; MEHS: not above 0.25. To EHIP belongs not above 0.25. Next, NQYE: not above 0.25. In the case of TQYI, the enrichment ratio is not above 0.25. To TQWI belongs 1.91. Next, HDSA: not above 0.25.

In the case of TQYE, the enrichment ratio turned out to be 35.7.

With RNCT, the enrichment ratio is not above 0.25. To WQCT belongs not above 0.25; to TQSA, 19.8. In the case of TQCT, the enrichment ratio was 12.5.

As to TQWA, the enrichment ratio was determined as 17.1.

Regarding TQSK, the enrichment ratio is not above 0.25. To NVSA belongs not above 0.25. Next, GFAI: not above 0.25; GLPN: not above 0.25; GAFM: not above 0.25.

Regarding EVEQ, the enrichment ratio was not above 0.25. Next, FEQI: not above 0.25; YIWG: not above 0.25; TQRK: not above 0.25.

For the variant TQSI, the enrichment ratio amounted to 11.7.

For TQTG, the enrichment ratio came out at 5.83. To WSSI belongs not above 0.25.

Consider TEFF, for which the enrichment ratio turned out to be 6.49. Next, MCRI: not above 0.25; TELE: 11.2. To HPLE belongs not above 0.25; to TEVE, 11.6.

For TEYE, the enrichment ratio was not above 0.25. Next, MELE: not above 0.25; MEVE: not above 0.25.

The values above are taken from a collection of fitness landscapes (doi:10.1126/science.1257360).
